Compound activity (PubChem)
Sampled rows, rich in hits. Any-hit rate of the full collection: about 2%.
STK33 kin inh: STK33 kinase inhibitors, primary screen, biochemical, luminescence, ADP-Glo, MBP substrate; Serine/threonine-protein kinase 33 (Homo sapiens), Q9BYT3; inhibition, % at 12.5 µM; actives 0.44% (n = 27,000); AID 2322, 2010; in the data active means inhibition above about 20%
mut p53 react: mutant p53 pathway re-activators, primary screen, cell-based, SW480, luciferase, single point, HTS; actives 1.5% (n = 28,000); activation, % at 9.98 µM; SW480 PUMA-promoter luciferase, p53 mutant reactivation; AID 624151, 2012; in the data active means activation above about 52%
ID4 binder: binders of human ID4 protein, primary screen, biochemical, small molecule microarray, single point. Flag-ID4 binding, fluorescence F/B. calls only. actives 1.2% (n = 31,000); call rule not given here;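 further: a binder raises fluorescence above local background on the spot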
Active calls of the source: *; i = inactive; x = no result shown; + = active, no number.

SMILES	STK33 kin inh	mut p53 react	ID4 binder
C[C@@H]1O[C@@H](OC2CCC3(C)C4CCC5(C)C(C6=CC(=O)OC6)CCC5(O)C4CC[C@H]3C2)[C@H](O)[C@H](O)[C@H]1O (stereo partly drawn)	-2	x	i
c1ccc2c(c1)cc1ccc3cccc4ccc2c1c34	4	6	i
CCOC(=O)[C@@H]1[C@@H]2NC(=O)N(C)[C@@]1(COCc1ccc(OC)cc1)Oc1ccccc12	x	x	i
Cc1cc(Br)c(NC(=O)C2C(C)(C)C2(C)C)c(Br)c1	-1	x	x
COC(=O)[C@@]1(O)C[C@@H]2O[C@@]1(C)n1c3ccccc3c3c4c(c5c6ccccc6n2c5c31)C(=O)NC4	108*	x	x
CC1CCC/C=C/C2CC(O)CC2C(O)/C=C\C(=O)O1 (stereo not drawn)	x	-89	i
COC1=CC(=O)O[C@@H](/C=C/c2ccccc2)C1	-4	78*	i
N#C/C(=C\c1ccc(O)cc1)C(=O)O	27*	x	x
COC1CC(OC2C(C)OC(OC3C(C)OC(OC4C(C)OC(O[C@H]5CC[C@@]6(C)C(=CC[C@]7(O)C6CC(OC(=O)c6ccccc6)[C@@]6(C)[C@]7(O)CC[C@@]6(O)C(C)=O)C5)CC4OC)CC3OC)CC2OC)OC(C)C1O (stereo partly drawn)	-1	-67	x
